Bioassay records as filed in PubChem BioAssay.
IDE exosite FP: displaces the probe from the exo-site of human IDE; P14735; purified IDE, FL-6b probe fluorescence polarization; hits give low values; z-score at 20 µM; hit rate 6.3% among 17,000; AID 1259349;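 active = z-score of -3 or lower, meaning strong loss of probe binding signal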;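 also: His-tagged human IDE residues 42-1019 made in E. coli with 30 nM FL-6b probe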
Target sequence (P14735 42-1019 limits assumed): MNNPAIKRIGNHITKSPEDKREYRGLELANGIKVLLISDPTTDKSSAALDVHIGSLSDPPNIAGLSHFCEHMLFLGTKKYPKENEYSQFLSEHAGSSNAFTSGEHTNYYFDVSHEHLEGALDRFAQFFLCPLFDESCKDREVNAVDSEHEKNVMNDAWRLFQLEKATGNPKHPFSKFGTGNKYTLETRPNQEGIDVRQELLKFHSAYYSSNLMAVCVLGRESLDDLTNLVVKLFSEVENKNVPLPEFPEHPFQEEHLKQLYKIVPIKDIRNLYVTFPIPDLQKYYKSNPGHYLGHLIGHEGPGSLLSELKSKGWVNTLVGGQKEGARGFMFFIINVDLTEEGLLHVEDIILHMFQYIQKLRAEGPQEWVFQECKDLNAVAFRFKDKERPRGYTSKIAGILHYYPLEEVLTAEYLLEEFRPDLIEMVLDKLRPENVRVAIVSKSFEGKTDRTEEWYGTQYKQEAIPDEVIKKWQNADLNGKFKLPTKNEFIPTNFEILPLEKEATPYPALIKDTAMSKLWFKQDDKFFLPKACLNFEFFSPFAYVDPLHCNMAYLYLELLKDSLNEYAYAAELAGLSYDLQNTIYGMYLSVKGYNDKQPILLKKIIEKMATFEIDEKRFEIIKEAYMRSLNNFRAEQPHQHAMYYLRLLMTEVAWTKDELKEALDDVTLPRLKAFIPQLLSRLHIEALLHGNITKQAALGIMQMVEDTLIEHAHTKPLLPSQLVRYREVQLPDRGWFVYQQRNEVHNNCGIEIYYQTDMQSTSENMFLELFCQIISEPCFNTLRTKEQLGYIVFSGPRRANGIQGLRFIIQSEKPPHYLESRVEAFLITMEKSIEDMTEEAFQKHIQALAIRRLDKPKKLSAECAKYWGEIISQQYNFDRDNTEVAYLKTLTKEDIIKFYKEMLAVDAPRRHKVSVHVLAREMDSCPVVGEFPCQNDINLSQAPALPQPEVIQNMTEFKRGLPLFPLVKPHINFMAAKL
Numbers stand for hits; . = inactive; ! = not confirmed by another sample. This excerpt belongs to a sample that is enriched for hits.

SMILES	IDE exosite FP
COCC#Cc1ccc([C@@H]2[C@H](CO)N3C(=O)CN(C(=O)Nc4cc(F)ccc4F)C[C@@H]23)cc1	.
O=C(c1cccnc1)N1CC(=O)N2[C@H](C1)[C@H](c1ccc(-c3ccc(F)cc3)cc1)[C@@H]2CO	.
CCCNC(=O)N1CC(=O)N2[C@H](C1)[C@@H](c1ccc(-c3ccccc3)cc1)[C@@H]2CO	-5.6
COc1cccc(-c2ccc([C@H]3[C@@H](CO)N(C(=O)Cc4ccncc4)[C@H]3C#N)cc2)c1	-4.8
O=C(CN1CCOCC1)N1CCCCN2[C@@H](CO)[C@H](c3ccc(C#Cc4ccccc4F)cc3)[C@@H]2C1	-9
COc1cccc(C#Cc2ccc([C@@H]3[C@@H](CO)N4C(=O)CN(C(C)=O)C[C@@H]34)cc2)c1	-7.5
COc1ccccc1-c1ccc([C@@H]2[C@@H](CO)N(C(=O)C3CCOCC3)[C@H]2C#N)cc1	-11
O=C(CCN1CCCCC1)N[C@@H]1CC[C@H](CC(=O)N2CCC(Cc3ccccc3)CC2)O[C@H]1CO	.
COc1ccc2c3c([nH]c2c1)[C@@H](CO)N(S(C)(=O)=O)CC31CN(C(=O)c2ccccc2)C1	.
COc1cccc(-c2ccccc2[C@H]2[C@@H](C#N)N(C(=O)Cc3ccccc3)[C@H]2CO)c1	.
CS(=O)(=O)N1CC2(C1)[C@H](c1ccccc1)[C@@H](CO)N2Cc1ccccc1	.
COCC(=O)NC[C@H]1N[C@H](CO)[C@@H]1c1ccc(-c2ccccc2F)cc1	-3.08
COc1ccc2c3c([nH]c2c1)[C@@H](CO)NCC31CCN(Cc2ccc(F)cc2)CC1	.
COc1ccccc1-c1ccc([C@@H]2[C@H](C#N)N(C(=O)C3CC3)[C@H]2CO)cc1	-5.92
COc1ccccc1C#Cc1ccc([C@@H]2[C@@H](C#N)N(C(=O)C3CC3)[C@@H]2CO)cc1	-6.4
CC(C)NC(=O)N1CCCCN2[C@H](CO)[C@@H](c3ccc(C#Cc4ccccc4F)cc3)[C@H]2C1	-10
CCS(=O)(=O)N1CC2(CN(CC3CCOCC3)[C@@H](CO)c3c2c2ccc(OC)cc2n3C)C1	.
Cc1ccc(-c2ccccc2[C@H]2[C@@H](CO)N(S(C)(=O)=O)[C@H]2C#N)cc1	.
N#C[C@@H]1[C@@H](c2ccccc2-c2cccc(F)c2)[C@@H](CO)N1C(=O)C1CCC1	.
O=C(c1cccc(F)c1)N1CCCCN2[C@@H](CO)[C@@H](c3ccc(/C=C/c4ccccc4)cc3)[C@@H]2C1	.
COc1ccccc1-c1cn(CC[C@@H]2CC[C@H](NC(=O)C3CCCCC3)[C@@H](CO)O2)nn1	.
COc1cccc(NC(=O)N2[C@H](CO)[C@H](c3ccccc3)[C@H]2CNCC(C)C)c1	.
CN1CCCCN2[C@H](C1)[C@@H](c1ccc(-c3ccc(F)cc3)cc1)[C@@H]2CO	.
O=C(C1CCCC1)N1CC(=O)N2[C@H](CO)[C@@H](c3ccc(C#CC4CCCC4)cc3)[C@H]2C1	.
COc1ccc(-c2ccc([C@H]3[C@@H](CO)N4CCCCN(C(=O)NC(C)C)C[C@@H]34)cc2)cc1	-6.29
SMILES	IDE exosite FP
COc1cccc(-c2ccc([C@@H]3[C@@H](C#N)N(C(=O)c4ccccn4)[C@@H]3CO)cc2)c1	-5
COc1ccccc1S(=O)(=O)N1CC[C@@H]2[C@H]1c1cc(-c3cccc(C#N)c3)ccc1N(C)[C@H]2CO	.
COc1ccc(-c2ccccc2[C@H]2[C@@H](C#N)N(C(=O)C3CC3)[C@H]2CO)cc1	.
COc1cccc(CN2CC3(CCN(C)CC3)c3c([nH]c4cc(OC)ccc34)[C@H]2CO)c1	.
COc1cccc(C#Cc2ccc([C@@H]3[C@@H](CO)N4C(=O)CN(C(=O)c5ccccc5)C[C@@H]34)cc2)c1	.
O=C(c1cccnc1)N1CCCCN2[C@H](C1)[C@@H](c1ccc(C#Cc3cccnc3)cc1)[C@@H]2CO	.
COCC(=O)Nc1ccc2c(c1)[C@@H]1C[C@H](CC(=O)N[C@H](C)c3ccccc3)O[C@@H](CO)[C@@H]1O2	.
CN(C)CC#Cc1ccc([C@@H]2[C@H]3CN(C(=O)Cc4ccccc4)CC(=O)N3[C@H]2CO)cc1	.
O=C(c1cnccn1)N1CC(=O)N2[C@H](C1)[C@H](c1ccc(-c3ccccc3)cc1)[C@@H]2CO	.
CCC(=O)N(C)C[C@H]1[C@@H](c2ccc(-c3cccnc3)cc2)[C@@H](CO)N1C(C)=O	.
OC[C@@H]1[C@@H](c2ccc(C#Cc3ccccc3F)cc2)[C@@H]2CN(CC3CCOCC3)CCCCN12	.
COc1ccc(-c2ccc([C@@H]3[C@@H](CO)N4C(=O)CN(C(=O)c5ccccn5)C[C@H]34)cc2)cc1	.
CN1C(=O)c2cc(NS(C)(=O)=O)ccc2OC[C@@H]2O[C@@H](CC(=O)N3CCOCC3)CC[C@H]21	.
O=C(C1CC1)N1C[C@H]2[C@@H](c3ccccc31)[C@H](CO)N2C(=O)c1ccccc1	.
CCS(=O)(=O)N1CC(=O)N2[C@H](CO)[C@@H](c3ccc(C#CCc4ccccc4)cc3)[C@H]2C1	.
O=C(c1cccc(F)c1)N1CC(=O)N2[C@H](CO)[C@@H](c3ccc(-c4ccccc4F)cc3)[C@@H]2C1	.
O=C(NC[C@@H]1[C@H](c2ccccc2)[C@H](CO)N1C(=O)C1CCC1)NC1CCCC1	.
COc1ccccc1-c1ccc([C@@H]2[C@H](CO)N(CC3CC3)C23CN(S(C)(=O)=O)C3)cc1	.
N#C[C@@H]1[C@@H](c2ccc(-c3ccccc3F)cc2)[C@H](CO)N1C(=O)C1CCOCC1	.
COc1ccccc1-c1ccc([C@@H]2[C@H]3CN(C(=O)c4cccnc4)CCCCN3[C@H]2CO)cc1	-4.67
O=C(NC1CCCC1)N1CC(=O)N2[C@H](CO)[C@@H](c3ccc(-c4ccc(F)cc4)cc3)[C@H]2C1	.
COc1ccc(C#Cc2ccc([C@@H]3[C@H]4CN(C(=O)Nc5ccccc5F)CCCCN4[C@H]3CO)cc2)cc1	.
CC(C)NC(=O)N1CCCCN2[C@H](CO)[C@H](c3ccc(C#C[C@H](C)O)cc3)[C@@H]2C1	.
COc1ccc(C[C@@H]2CCn3nncc3COC[C@H](CC(C)C)NC2=O)cc1	.
O=C(Nc1ccc2c(c1)OCO2)N1[C@@H]2CNC[C@H]1C2c1ccc(-c2ccncc2)cc1 (stereo partly drawn)	-3.2!
SMILES	IDE exosite FP
Cn1cnc(S(=O)(=O)N2CCCCN3[C@H](C2)[C@H](c2ccc(-c4ccc(F)cc4)cc2)[C@@H]3CO)c1	.
N#C[C@H]1[C@H](c2ccc(-c3cncnc3)cc2)[C@@H](CO)N1C(=O)C1CCOCC1	.
O=C(NC1CCCCC1)N1CC(=O)N2[C@H](CO)[C@H](c3ccc(/C=C/c4ccccc4)cc3)[C@@H]2C1	-10.3
COCC(=O)N1[C@@H]2c3ccc(C4=CCCCC4)c(=O)n3C[C@@H]2[C@@H](CO)[C@@H]1C(=O)N1CCN(C)CC1	.
COc1ccc(C#Cc2ccc([C@@H]3[C@@H](CO)N4CCCCN(C(=O)Nc5ccccc5F)C[C@H]34)cc2)cc1	.
Cc1ccccc1-c1ccc([C@H]2[C@H](CO)N3CCCCN(S(=O)(=O)c4cn(C)cn4)C[C@@H]23)cc1	-7.1
